PubChem BioAssay AID1851 (National Center for Advancing Translational Sciences (NCATS), 2009)
The campaign covered roughly 16,000 compounds. About 5,100 (32%) were called active. Inconclusive results (about 25%) are left out. The call rests on the fitted dose curve; in most records, active means well fitted curve in the direction sought with a large enough effect; inconclusive means small, poorly fitted or top-dose-only effect, or effect the other way; inactive means no such curve, though single readings can be large or run the other way. The list shows a part of the results.

Biological target: Cytochrome P450 3A4 (Homo sapiens) (UniProt P08684)
Experiment: Cytochrome panel assay with activity outcomes
Details: recombinant CYP, pro-luciferin dealkylation, luminescence, p450-cyp3a4; series mostly up to 57.1 µM; activity, negative = inhibition: at the top concentration
On the % scale 0 is the no-effect control and ±100 the full control effect.

Chain of Cytochrome P450 3A4 (Homo sapiens) (P08684 whole entry, looked up): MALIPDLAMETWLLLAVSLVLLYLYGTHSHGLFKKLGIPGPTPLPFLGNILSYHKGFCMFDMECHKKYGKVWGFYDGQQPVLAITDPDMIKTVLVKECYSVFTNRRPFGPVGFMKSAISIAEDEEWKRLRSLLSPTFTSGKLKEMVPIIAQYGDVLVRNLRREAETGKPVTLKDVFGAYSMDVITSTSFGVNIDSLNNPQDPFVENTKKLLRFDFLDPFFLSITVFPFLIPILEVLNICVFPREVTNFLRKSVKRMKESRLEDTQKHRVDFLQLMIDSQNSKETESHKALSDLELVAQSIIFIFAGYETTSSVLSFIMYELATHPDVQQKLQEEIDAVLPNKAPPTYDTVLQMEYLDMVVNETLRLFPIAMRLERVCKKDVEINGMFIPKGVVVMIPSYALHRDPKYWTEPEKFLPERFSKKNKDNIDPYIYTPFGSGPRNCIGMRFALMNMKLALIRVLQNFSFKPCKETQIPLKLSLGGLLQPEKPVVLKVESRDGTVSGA

| SMILES | activity, negative = inhibition | AC50 |
| --- | --- | --- |
| COc1ccc2[nH]c(C(=O)c3ccccc3)cc2c1 | – | 7.94 µM (active) |
| CCSCC[C@H](N)C(=O)O | 5.54% [at 11.4 µM] (inactive) | – |
| CCCC(=O)Nc1ccc(N2CCN(CC)CC2)c(Cl)c1 | -2.29% (inactive) | – |
| C1CCc2nnnn2CC1 | -7.33% (inactive) | – |
| C[C@]12CC[C@H]3c4ccc(O)cc4CC[C@@H]3[C@H]1CC[C@@H]2OC(=O)CCc1ccccc1 | -2.52% [at 11.4 µM] (inactive) | – |
| O=P(Nc1c(Cl)cccc1Cl)(c1ccccc1)c1nc2c(s1)CCCC2 (stereo unspecified) | – | 11.2 µM (active) |
| O=C(c1cc(=O)[nH]c2ccc(Br)cc12)N1CCC2(CC1)OCCO2 | -17.8% (inactive) | – |
| O=S(=O)(c1ccccc1)N1CCCCC1c1cccnc1 (stereo unspecified) | – | 2.24 µM (active) |
| CCOC(=O)c1ncn2c1CN(C)C(=O)c1cc(F)ccc1-2 | -3.59% (inactive) | – |
| NN=C(N)N | inactive | – |
| O=C(Oc1ccccc1)N1CCC2(CCCN(C(c3ccccc3)c3ccccc3)C2)CC1 | 4.99% (inactive) | – |
| COCCNC(=S)NC1CC2CCCC(C1)N2Cc1cccs1 (stereo unspecified) | -1.58% (inactive) | – |
| C[C@@H](C(=O)OC1C[C@H]2CC[C@@H](C1)N2C)c1ccc(Br)cc1 (stereo partly specified) | -5.24% (inactive) | – |
| Cc1c2ccncc2c(C)c2c1[nH]c1ccccc12 | – | 0.158 µM (active) |
| C[C@H](Br)C(=O)N[C@H](CO)C(=O)O | 8.21% [at 11.4 µM] (inactive) | – |
| NC(N)=NCCN=C(N)N | 0.983% [at 11.4 µM] (inactive) | – |
| CCOC(C(=O)OCCCN(CC)CC)(c1ccccc1)c1ccccc1 | – | 0.708 µM (active) |
| CC[C@H](C)C(=O)O[C@@H]1[C@H](O)[C@@H]2[C@H](CN3C[C@@H](C)CC[C@@H]3[C@@]2(C)O)[C@@H]2C[C@@]34O[C@@]5(O)[C@@H](OC(=O)[C@](C)(O)CC)CC[C@@]3(C)[C@H]5[C@H](OC(C)=O)[C@@H](OC(C)=O)[C@H]4[C@]12O | 2.61% [at 25.6 µM] (inactive) | – |
| N[C@H](Cn1ccc(=O)[nH]c1=O)C(=O)O | -12.2% (inactive) | – |
| OC(Cn1c2ccccc2c2ccccc21)C[n+]1ccccc1 (stereo unspecified) | -1.96% [at 2.29 µM] (inactive) | – |
| CC(C)C(=O)CP(=O)(O)O | 2.74% [at 11.4 µM] (inactive) | – |
| NC(=NCCc1ccc(I)cc1)SCCCc1cnc[nH]1 | – | 0.794 µM (active) |
| CCCc1cc2c(n1Cc1cccc(Cl)c1)C(C)C1CN(C(=O)c3ccccc3)C(C)(C(=O)OC)C21 (stereo unspecified) | – | 5.01 µM (active) |
| CNCCc1ccc(O)c(O)c1 | inactive | – |
| NC(N)=Nc1ccc2[nH]c3c(c2c1)C[C@]1(O)[C@@H]2Cc4ccc(O)c5c4[C@]1(CCN2CC1CC1)[C@@H]3O5 | 15.1% (inactive) | – |
| CC[C@H]1CN2CCc3cc(OC)c(OC)cc3[C@H]2C[C@@H]1C[C@H]1NCCc2c1[nH]c1ccc(O)cc21 | -8.94% [at 11.4 µM] (inactive) | – |
